# Sfp PPTase inh: qHTS Assay for Inhibitors of Bacillus subtilis Sfp phosphopantetheinyl transferase (PPTase) | Potency, µM, for inactives: largest response in the series, negative = inhibition, hits mostly inhibitors | AID 1490, 2009 | Biochemical Sfp PPTase activity, qHTS | hit rate 3.5% among 310,000;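 also: the enzyme is Sfp with the accession as filed and its product quenches rhodamine fluorescence; 0% = enzyme reaction without inhibitor and -100% = no enzyme wells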
#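 Fluorescence-quenching assay with 15 nM Sfp, 5 uM rhodamine-CoA and 12.5 uM BHQ-2-labelled ybbR peptide in pH 7.6 Hepes/MgCl2 buffer. Enzyme was pre-incubated with compound for 15 min at room temperature. Rate was taken from the 30-min fluorescence change (525/598 nm).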
# HP1b chromo inh: HTS for Inhibitors of HP1-beta Chromodomain Interactions with Methylated Histone Tails; hit rate 0.56% among 390,000; AID 540317, 2011; AlphaScreen HP1-beta / biotin-H3K9me3 peptide binding; Potency, µM (top dose mostly 114 µM), without a hit: at the top dose activity change, negative = inhibition, hits mostly inhibitors; also: nearly all actives have a fitted effect of over 70% in size
# Target sequence (P83916 whole entry, looked up): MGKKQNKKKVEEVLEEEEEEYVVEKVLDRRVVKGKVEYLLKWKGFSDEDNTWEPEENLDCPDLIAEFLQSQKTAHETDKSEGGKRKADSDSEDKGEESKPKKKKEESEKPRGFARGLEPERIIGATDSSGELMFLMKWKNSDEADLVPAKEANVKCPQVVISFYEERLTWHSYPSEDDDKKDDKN
#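 Compound inhibition of the preformed complex between 50 nM HP1-beta and 50 nM biotinylated H3K9me3 peptide was read by AlphaScreen. Buffer was PBS pH 7.4 with 0.01% Tween-20. Incubations ran 30 min at room temperature, with 10 ug/mL donor/acceptor beads.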
# G9a inh: qHTS Assay for Inhibitors of Histone Lysine Methyltransferase G9a; Potency, µM (titrated, usually from 102 µM), without a hit: at the top dose activity, negative = inhibition, hits mostly inhibitors; AID 504332, 2011; hit rate 8.8% among 350,000; G9a H3K9 monomethylation, AlphaScreen, 2 h; also: % is scaled to controls: 0 for no effect and ±100 for the full control effect; nearly all actives have a fitted effect of over 75% in size
# Target sequence (Q96KQ7 913-1193 limits assumed): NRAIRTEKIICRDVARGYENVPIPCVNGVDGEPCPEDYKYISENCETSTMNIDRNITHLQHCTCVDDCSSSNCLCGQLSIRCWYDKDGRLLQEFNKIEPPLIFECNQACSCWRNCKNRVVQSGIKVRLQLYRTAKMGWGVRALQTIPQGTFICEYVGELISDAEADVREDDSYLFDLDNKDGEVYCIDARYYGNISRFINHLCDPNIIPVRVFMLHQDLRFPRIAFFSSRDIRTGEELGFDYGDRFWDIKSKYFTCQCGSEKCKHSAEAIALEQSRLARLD
#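 Enzyme 20 nM + cpd, 15 min RT; add b-H3K9 pep 500 nM / SAM 20 uM; 2 h RT; anti-H3K9me1 Ab 0.5 ug/mL + SA donor / anti-rabbit acceptor beads 20 ug/mL each, 10 min; AlphaScreen read.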
# JMJD2A Tudor inh: qHTS Assay for Inhibitors of JMJD2A-Tudor Domain. AlphaScreen JMJD2A-Tudor / H3K4me3 peptide binding. hit rate 4.4% among 390,000. Potency, µM (titrated, usually from 114 µM), for the others: at the highest dose activity change, negative = inhibition, most hits filed as inhibitors. AID 504339, 2011. Lysine-specific demethylase 4A (Homo sapiens), O75164; also: % is scaled to controls: 0 for no effect and ±100 for the full control effect; nearly all actives have a fitted effect of over 50% in size
# BAZ2B inh: qHTS Assay for Inhibitors of BAZ2B; Potency, µM (doses to about 114 µM), without a hit: at the top dose activity change, negative = inhibition, usual class: inhibitors; AlphaScreen BAZ2B-H3K14Ac peptide displacement; hit rate 4.4% among 360,000; Bromodomain adjacent to zinc finger domain protein 2B (Homo sapiens), Q9UIF8; also: % is scaled to controls: 0 for no effect and ±100 for the full control effect; nearly all actives have a fitted effect of over 60% in size
#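 AlphaScreen luminescence quantifies BAZ2B engagement of H3K14Ac peptide; the protein and biotinylated peptide are both at 50 nM final, buffer PBS pH 7.4 with 0.01% Tween-20, all steps at room temperature.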
# Numbers without * were called inactive; ? = inconclusive; . = no result shown; ! = not confirmed by another sample; [ ] = dose if it differs, or a comment. Rows were chosen to be rich in hits. Some 12% of all compounds tested hit in one or more screens of this group. Calls follow the shape of the dose curve; as a rule, active = well fitted curve in the direction sought with a large enough effect; inconclusive = small, poorly fitted or top-dose-only effect, or another doubt; inactive = no such curve, though single readings can be large; an effect the other way counts as inactive or inconclusive. Potency is read from the fitted curve at half-maximal effect.
SMILES,Sfp PPTase inh,HP1b chromo inh,G9a inh,JMJD2A Tudor inh,BAZ2B inh
CCCCn1c(N)c(N(CC)C(=O)CSCc2ccc(C)cc2)c(=O)[nH]c1=O,6.2%,30.0%,.,7.8%,1.9%
c1cncc(-c2cccnc2)c1,-20.8%,36.7%,.,-14.2%[57.1 µM],39.8µM*
COc1ccc(/C=C/C(=O)Nc2sc(C)c(C)c2C(=O)O)cc1,.,12.7%,-31.2%[59 µM],?,-37.4%
COC(=O)c1[nH]c(C)c(/C(O)=C2\C(=O)C(=O)N(CCN3CCOCC3)C2c2cccnc2)c1C (configuration not stated),-0.1%,12.1%,?,22.4µM*,-3.9%
CN1CCN(/C=C2\SC(=S)NC2=O)CC1,-21.1%,41.9%,-8.4%[12.7 µM],-6.2%,-10.4%
COC(=O)[C@@H]1[C@@H](C#N)C2(c3ccccc3-c3ccccc32)N(c2ccc(Cl)cc2)N1C#N,?,?,?,17.8µM*,?
CN(CC(=O)Nc1ccc(Cl)c(C(F)(F)F)c1)C(=O)c1cnccn1,.,12.5%,.,-10.3%,.
COc1ccc(C(=O)[C@H]2[C@H]3C(=O)N(c4ccc(OC(C)=O)cc4)C(=O)[C@H]3C3C=CC=NN32)cc1 (some centres not stated),2.5%,5.7%,.,-22.8%,-19.9%
CCc1ccc(/C=C/C(=O)c2c(C)cc(C)[nH]c2=O)cc1,8.0%,41.6%,56.2µM*,-3.3%,4.7%
CCN1CCN(C(=O)NC2CCCCC2)CC1,-18.3%,?,.,28.2µM*,?
COc1ccc(C2/C=C\CN(CC3CCCCC3)C(Cc3ccccc3)C(=O)N2Cc2ccc(F)cc2)cc1 (configuration not stated),11.8%,37.7%,.,-15.2%,.
COc1ccc(C2CC(=O)c3c([nH]c(C(=O)OCc4ccccc4)c3C)C2)cc1 (configuration not stated),.,24.2%,-16.4%[59 µM],-36.0%,-12.1%
CCN(CCNC(=O)C1CCC(=O)N1Cc1ccc(C)cc1)c1ccccc1 (configuration not stated),14.8%,28.0%,50.1µM*,3.7%,-23.8%
CC(=O)c1c(COC(=O)c2ccco2)nc2ccccc2[n+]1[O-],-28.0%,6.2%,-34.0%[12.7 µM],-12.5%,50.1µM*
O=S1(=O)N=C(Oc2cccc(-c3ccccc3)c2)c2ccccc21,.,.,.,-12.8%,.
O=C(CSc1ncnc2ccccc12)c1cccs1,-64.2%,3.3%,22.4µM*,3.4%,5.4%
O=C(COc1ccccc1)NCc1n[nH]c(=S)n1-c1ccccc1,2.8%,39.5%,20µM*,8.91µM*,-17.9%
NCCCN(Cc1ccc(Cl)c(Cl)c1)c1ccccn1,.,-2.2%,.,-31.3%,.
NC(=O)C1CCCN(C(=O)c2ccc(-c3cccc(Cl)c3Cl)o2)C1 (configuration not stated),.,-17.7%,?,-21.6%,-19.7%
O=c1c2ccccc2nc(-c2ccc(Cl)cc2Cl)n1O,?,-2.4%,8.5%,-3.8%[11.4 µM],?
COCC(C)NS(=O)(=O)c1ccccc1 (configuration not stated),3.7%,19.9%,.,0.0%,2.0%
O=C1C2CCCCN2C(=O)N1CCCCN1CCN(c2cccc(C(F)(F)F)c2)CC1 (configuration not stated),.,24.7%,.,-10.3%,.
CSc1ccc(Cl)c(C(=O)N(C)CC(=O)Nc2ccc(N3CCOCC3)cc2)c1,.,24.6%,35.5µM*,-28.1%,-2.8%
Cc1cc(C)cc(C(=O)Nc2c(C(=O)Nc3ccccc3F)oc3ccccc23)c1,.,85.8%,34.7%[59 µM],1.3%,-6.5%
COc1ccc(-c2nc(SC(C)C(=O)NC3CC3)n[nH]2)cc1 (configuration not stated),.,23.4%,-3.9%,1.4%,-4.6%
SMILES,Sfp PPTase inh,HP1b chromo inh,G9a inh,JMJD2A Tudor inh,BAZ2B inh
CCc1nc2c(cnn2-c2ccc(Cl)cc2)c(=O)n1-c1ccc2c(c1)OCCO2,5.3%,-14.4%,6.2%[12.7 µM],-6.1%[11.4 µM],8.4%
Cc1ccc(S(=O)(=O)NN2C(=O)/C(=C/c3cccn3C)SC2=S)cc1,-17.3%,.,44.7µM*,.,50.1µM*
CCCn1nnnc1NC(=O)c1ccc(C)cc1Cl,-2.0%,41.4%,22.4µM*,?,56.2µM*
NNC(=O)c1ccc2c(c1)S(=O)(=O)NNC2=O,-5.3%,76.5%,11.2µM*,28.2µM*,-31.8%
CCOc1ccc(C(=O)NNC(=O)CN2C(=O)C3CC=CCC3C2=O)cc1OC (configuration not stated),.,30.9%,.,0.7%,.
Cc1cc(C)c2c(CC(=O)Nc3ccc(S(=O)(=O)Nc4ncccn4)cc3)coc2c1,.,15.0%,?,-19.1%,-11.3%
Cc1cccc(-c2n[nH]c(=S)n2Cc2ccccc2)c1,79.4µM*,8.9%,0.708µM*,39.8µM*,-31.3%
Cc1ccc(CNc2nc3ccc(C)cc3n3cnnc23)cc1,?,10.1%,50.1µM*,-35.9%,-2.5%
O=C(NCc1ccccc1Cl)c1ccc(Cn2c(=O)c3cccn3c3cccnc32)cc1,.,34.5%,-26.9%[59 µM],-15.0%,-30.0%
CC1CCN(c2nc3ccc(C(=O)NCc4ccccc4Cl)cc3s2)CC1,.,35.8%,13.5%[59 µM],4.0%,-1.6%
S=C(Nc1ccccc1)c1nc2ccccc2s1,15.4%,?,?,39.8µM*,-37.9%
Cc1cc(C)cc(OCc2cc(=O)n3c(-c4ccccc4)csc3n2)c1,.,6.5%,1.8%[59 µM],?,79.4µM*
Nc1nonc1N/N=C/c1c(O)ccc2ccccc12,-5.4%,15.7%,?,-28.7%,-27.6%
O=C/C(=C\Nc1ccc(S(=O)(=O)CCO)cc1)c1nc2cc(Cl)ccc2o1,1.0%,56.0%,50.1µM*,-17.2%,-28.8%
Cc1ccc(NC2CCCN(C(=O)C3CCCCC3)C2)cc1C (configuration not stated),5.9%,11.6%,.,-34.9%,79.4µM*
Cc1ccc(S(=O)(=O)c2nc(-c3ccccc3)oc2N2CCCCCC2)cc1,.,?,?,-30.1%,-38.5%
COCC(C)NCc1cccc(OC)c1OC (configuration not stated),-14.5%,?,17.8µM*,1.78µM*,?
O=C(Nc1nnc(S(=O)(=O)N2CCCCCC2)s1)c1ccc(Br)cc1,10.5%,?,14.1µM*!,?,-38.8%
CN1Cc2c(N3CCOCC3)nc(SCCC#N)c(C#N)c2CC1(C)C,7.3%,5.1%,4.9%[12.7 µM],-17.6%,-3.5%
COc1ccccc1N1CCN(C(=O)c2cc(-c3ccccc3)on2)CC1,14.1%,23.9%,16.1%[59 µM],-14.3%,-14.9%

# Screens (PubChem)
